From the supplement of paper PMC11634586 come the findings set out here.

Structures can show the parent of a compound that is named as a salt. Values without a mark were called inactive.

The test concerns NCI-H1688. In words: inhibition of cell viability relative to untreated control (fraction); higher = stronger growth inhibition, active = 0.5 or more. As to conditions: 30 µM; 24 h. A digest of the protocol: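 NCI-H1688 small cell lung cancer cells were seeded at 3 × 10^3 cells/well in 96-well plates and treated 24 h later with a natural compound library (TargetMol) at 30 µM for 24 h, at 37°C with 5% CO2. Viability was read in triplicate with Cell Counting Kit-8 as absorbance at 450 nm. Inhibition of cell viability is expressed as a fraction, derived from viability normalised to the untreated control.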
Turning to `C[C@H]1[C@H](C)CC[C@]2(C(=O)O)CC[C@]3(C)C(=CC[C@@H]4[C@@]5(C)CC[C@H](O)C(C)(C)[C@@H]5CC[C@]43C)[C@H]12` [Ursolic acid], the “inhibition of cell viability” value is 1.01 (active). The result for `O=c1c(-c2ccc(O)cc2)coc2cc(O[C@@H]3O[C@H](CO)[C@@H](O)[C@H](O)[C@H]3O)cc(O)c12` [Genistin] reads 0.279. For `O=C(O)CCCCCCCC(=O)O` [Azelaic acid], the “inhibition of cell viability” value was 0.133. The result for `C[n+]1cc2c3c(ccc2c2ccc4cc5c(cc4c21)OCO5)OCO3` [Sanguinarine chloride] reads 0.982 (active); that for `O=C(O)[C@H](O)Cc1ccc(O)c(O)c1` [Danshensu], 0.318.

With `COc1cc2ccc(=O)oc2c(O)c1O` [Fraxetin], the “inhibition of cell viability” value was -0.0287. Take `OC[C@H]1O[C@H](O[C@H]2[C@H](O)[C@@H](O)[C@H](O)O[C@@H]2CO)[C@H](O)[C@@H](O)[C@@H]1O` [Maltose]: the “inhibition of cell viability” value is 0.0503. On to `CC(C)=CCC/C(C)=C/CC/C(C)=C/CC/C(C)=C/CC/C(C)=C/CC/C(C)=C/CC/C(C)=C/CC/C(C)=C/CC/C(C)=C/CO` [Solanesol], for which the “inhibition of cell viability” value is 0.301. The result for `NC[C@H]1O[C@H](O[C@H]2[C@H](O)[C@@H](O[C@H]3O[C@H](CO)[C@@H](O)[C@H](N)[C@H]3O)[C@H](N)C[C@@H]2N)[C@H](O)[C@@H](O)[C@@H]1O` [Kanamycin sulfate] reads 0.154; that for `C[C@H](O)[C@H]1CC[C@H]2[C@@H]3CC[C@@H]4C[C@H](O)CC[C@]4(C)[C@H]3CC[C@]12C` [5Beta-Pregnane-3Alpha,20alpha-Diol], -0.113. `CCCCCCCCCC[C@H](C(=O)O)[C@]1(C(=O)O)CCC(=O)O1` [Spiculisporic Acid]: the “inhibition of cell viability” value was 0.104. The result for `O=C1C[C@@H](c2ccc(O)cc2)Oc2cc(O)cc(O)c21` [Naringenin] reads -0.726.

For the compound `OC[C@H]1O[C@H](OCC2O[C@@H](O)[C@H](O)[C@@H](O)[C@@H]2O)[C@H](O)[C@@H](O)[C@H]1O` (stereo not given in full) [Melibiose], the “inhibition of cell viability” value was -0.13.

For the compound `O=C1CCC[C@@H]2[C@H]3CCC[N+]4([O-])CCC[C@@H](CN12)[C@@H]34` (stereo not given in full) [Oxymatrine], the “inhibition of cell viability” value was 0.0776. As for `Nc1ncnc2c1ncn2[C@@H]1O[C@H](CO)[C@@H](O)[C@H]1O` [Adenosine], the “inhibition of cell viability” value is 0.189. Regarding `O=c1c(-c2ccc(O)cc2)coc2c([C@@H]3O[C@H](CO)[C@@H](O)[C@H](O)[C@H]3O)c(O)ccc12` [Puerarin (Kakonein)], the “inhibition of cell viability” value is 0.109.

Regarding `CC(=O)[C@H]1CC[C@H]2[C@@H]3CCC4=CC(=O)CC[C@]4(C)[C@H]3CC[C@]12C` [Progesterone], the “inhibition of cell viability” value was -0.156.

On to `Cc1coc2c1C(=O)C(=O)c1c-2ccc2c(C)cccc12` [Tanshinone I], for which the “inhibition of cell viability” value was 0.929 (active). With `COC(=O)[C@@H]1[C@H]2C[C@H]3c4[nH]c5ccccc5c4CCN3C[C@@H]2CC[C@@H]1O` [Yohimbine hydrochloride], the “inhibition of cell viability” value is 0.0994. The figure for `C=C(C)[C@H]1CC=C(C)CC1` [(R)-(+)-Limonene] is 0.281. Turning to `CC(C)=CCC[C@](C)(O[C@@H]1O[C@H](CO)[C@@H](O)[C@H](O)[C@H]1O)[C@H]1CC[C@]2(C)[C@@H]1[C@H](O)C[C@@H]1[C@@]3(C)CC[C@H](O[C@@H]4O[C@H](CO)[C@@H](O)[C@H](O)[C@H]4O[C@@H]4O[C@H](CO)[C@@H](O)[C@H](O)[C@H]4O)C(C)(C)[C@@H]3CC[C@]12C` [Ginsenoside Rd], the “inhibition of cell viability” value was 0.03. The result for `COC(=O)/C=C/c1ccc(O)cc1` [Methyl 4-hydroxycinnamate] reads -0.109; that for `COc1cc(/C=C/C(=O)O)ccc1O` [Ferulic Acid], 0.0447. The figure for `CN[C@@H](C)[C@H]1[C@H](O)C[C@@]2(C)[C@@H]3CC[C@H]4C(C)(C)[C@@H](NC)CC[C@@]45C[C@@]35CC[C@]12C` [Cyclovirobuxin D] is -0.0295. The figure for `CC(C)=CCC[C@](C)(O[C@@H]1O[C@H](CO[C@@H]2O[C@@H](CO)[C@H](O)[C@H]2O)[C@@H](O)[C@H](O)[C@H]1O)[C@H]1CC[C@]2(C)[C@@H]1[C@H](O)C[C@@H]1[C@@]3(C)CC[C@H](O[C@@H]4O[C@H](CO)[C@@H](O)[C@H](O)[C@H]4O[C@@H]4O[C@H](CO)[C@@H](O)[C@H](O)[C@H]4O)C(C)(C)[C@@H]3CC[C@]12C` [Ginsenoside Rc] is -0.0382.
